Sampled rows, rich in hits. Any-hit rate of the full collection: about 3.1%.
Env fusion inh: inhibitors of HIV Env-mediated cell fusion; HeLa-JRFL Env/CEM21 cell fusion, luciferase; inhibition, % at 12.3 µM; 360,000 tested, 1.1% active; AID 651610;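 active = mean replicate inhibition score of at least 50 and every replicate individually at or above 50; inconclusive = only one of the two criteria met; inactive = mean below 50 and not all replicates reaching 50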
PAX8 reporter: inhibitors of PAX8 transcriptional activity in RMG-I cells; RMG-I TPO-luciferase reporter, SteadyGlo, 24 h; inhibition, % at 12.6 µM; 360,000 tested, 1.2% active;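 active = mean replicate inhibition at least 60% with every replicate also reaching 60%; inconclusive = only one of the two criteria is met; inactive = mean below 60% and not all replicates reaching 60%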;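 note: luciferase light reporting Pax8 driven TPO promoter activity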
INS-1E GSIS act: GLuc luminescence reporter in INS-1E cells, primary screen for activators of glucose-dependent secretion of insulin; INS-1E GLuc reporter insulin secretion, 2-3 h; activation, % at 16.6 µM; 370,000 tested, 0.61% active;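 active = lowest replicate activation of at least 40%, so every replicate reaches that level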
Statin myotox sup: suppression of simvastatin myotoxicity; C2C12 myotubes + simvastatin, ATP luminescence, 48 h; scaled: DMSO 0, geranylgeraniol control 100; AID 602340; rescue of ATP level, % at 7.49 µM; 330,000 tested, 0.78% active;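 active = mean ATP rescue above about 67%, or every replicate alone reaching that limit, limit read from the data, passing the limit was not always enough; inconclusive = no clear call, values can overlap the other calls; inactive = mean under the limit and some replicate under it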;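 note: myotubes were challenged with 10 µM simvastatin during compound exposure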
EWS-Fli inh: blocks EWS/Fli oncoprotein-driven transcription; A673 NR0B1-luciferase reporter, viability-normalised; inhibition, % at 12.6 µM; 350,000 tested, 0.67% active;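 active = mean inhibition of at least 50% after viability correction, with every replicate also passing that limit; inconclusive = mean reaches 50% but only one of two replicates passes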;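 note: firefly luciferase signal divided by Alamar Blue viability fluorescence both relative to DMSO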
miR-122 sensor: inhibitors of miR-122 in Huh7 cells. 340,000 tested, 0.3% active. Huh7 miR-122 Renilla luciferase sensor, 48 h; neutral wells = 0, positive control = 100. activation (reporter increase), % at 12.5 µM;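 active = mean replicate activation score at least 90 and every replicate individually at or above 90; inconclusive = only one of the two criteria met; inactive = neither criterion met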;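 note: higher luciferase means less miR-122 activity so hits act as miR-122 inhibitors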
A number is an active result; [ ] = dose if it differs, or a comment.

What do the screens show for `COc1ccc(S(=O)(=O)Nc2ccc3c(c2)C(=O)N([C@H](C)CO)C[C@@H](C)[C@@H](CN(C)S(=O)(=O)c2ccc(Cl)cc2)OCCCC[C@@H](C)O3)cc1`?
Env fusion inh: inactive; PAX8 reporter: inactive; INS-1E GSIS act: inactive; EWS-Fli inh: inactive; miR-122 sensor: inactive

Results for CC(=O)NC(c1cc(Cl)c2cccnc2c1O)C(C)C (stereo not drawn) ?
Env fusion inh: inactive; PAX8 reporter: inactive; INS-1E GSIS act: inactive; Statin myotox sup: 80.7; EWS-Fli inh: inactive; miR-122 sensor: inactive

How did CNC(=O)C[C@@H]1CC[C@@H]2[C@@H](COc3ccc(NS(=O)(=O)c4ccccc4C)cc3C(=O)N2C)O1 do in these assays?
Env fusion inh: inactive; PAX8 reporter: inactive; INS-1E GSIS act: inactive; Statin myotox sup: inactive; EWS-Fli inh: inactive; miR-122 sensor: inactive

How did c1ccc2nc(-c3ccc(N4CCOCC4)cc3)ccc2c1 do in these assays?
Env fusion inh: inactive; Statin myotox sup: inactive; miR-122 sensor: inactive

What do the screens show for `Cc1ccccc1-c1nnc(SCC(=O)NC2CCCCC2)o1`?
Statin myotox sup: 78; miR-122 sensor: inactive

Results for Cc1cccc2sc(NNC(=O)c3ccc(S(=O)(=O)N4CCc5ccccc5C4)cc3)nc12 ?
Env fusion inh: inactive; PAX8 reporter: 77; INS-1E GSIS act: inactive; Statin myotox sup: inactive; EWS-Fli inh: inactive; miR-122 sensor: inactive

Results for O=C(Cc1ccccc1)N[C@@H]1C=C[C@@H](CC(=O)N2CCCCC2)O[C@@H]1CO ?
Env fusion inh: inactive; PAX8 reporter: inactive; INS-1E GSIS act: inactive; Statin myotox sup: inactive; EWS-Fli inh: inactive

What do the screens show for `O=C(O)CSc1nc2c(c(=O)[nH]1)CCCC2`?
Env fusion inh: inactive; INS-1E GSIS act: inactive

How did Cc1noc(C)c1NC(=O)Nc1ccc2c(c1)CC(=O)N([C@H](C)CO)C[C@@H](C)[C@H](CN(C)Cc1ccc(Cl)c(Cl)c1)O2 do in these assays?
PAX8 reporter: inactive; INS-1E GSIS act: inactive; Statin myotox sup: inactive; EWS-Fli inh: inactive; miR-122 sensor: inactive

What do the screens show for `CCCCCCn1c(N2CCC(C)CC2)nc2c1c(=O)[nH]c(=O)n2C`?
Statin myotox sup: inactive; miR-122 sensor: inactive

How did C[C@@H]1CCCCO[C@H](CN(C)C)[C@H](C)CN([C@@H](C)CO)C(=O)c2cc(NS(=O)(=O)c3ccc(Cl)cc3)ccc2O1 do in these assays?
Env fusion inh: inactive; PAX8 reporter: 97; INS-1E GSIS act: inactive; Statin myotox sup: inactive; EWS-Fli inh: inactive; miR-122 sensor: inactive

How did Cc1noc(C)c1S(=O)(=O)Nc1cccc2c1O[C@H](CN(C)C(=O)Nc1cccc3ccccc13)[C@H](C)CN([C@@H](C)CO)C2=O do in these assays?
INS-1E GSIS act: inactive; Statin myotox sup: inactive; EWS-Fli inh: inactive; miR-122 sensor: inactive

What do the screens show for `CC(C)n1c(/C=C/c2ccccc2)nc2ccccc21`?
Env fusion inh: inactive; PAX8 reporter: inactive; INS-1E GSIS act: inactive; Statin myotox sup: inactive; miR-122 sensor: 192.0

Results for COc1cc(OC)c2c(-c3cccc(-c4ccc(NC(C)=O)cc4)c3)cc(=O)oc2c1 ?
Env fusion inh: inactive; PAX8 reporter: 79; INS-1E GSIS act: inactive; Statin myotox sup: inactive; EWS-Fli inh: inactive; miR-122 sensor: inactive

Results for CCOC(=O)CN1CCCc2nc(C)c(C)cc21 ?
Env fusion inh: 84; PAX8 reporter: inactive; EWS-Fli inh: inactive

What do the screens show for `CSc1cccc(N2CC(C(=O)Nc3cccc(S(=O)(=O)N4CCCC4)c3)CC2=O)c1` (stereo not drawn)?
Env fusion inh: 116; PAX8 reporter: inactive; INS-1E GSIS act: inactive; Statin myotox sup: inactive; EWS-Fli inh: inactive; miR-122 sensor: inactive

How did CCOc1cc(C2C3=C(CCCC3=O)OC3=C2C(=O)CCC3)cc([N+](=O)[O-])c1O do in these assays?
Env fusion inh: inactive; PAX8 reporter: inactive; INS-1E GSIS act: 58; EWS-Fli inh: inactive; miR-122 sensor: inactive

What do the screens show for `CCc1noc(C)c1C(=O)OCC(=O)c1ccc(OC)c(OC)c1`?
PAX8 reporter: inactive; INS-1E GSIS act: inactive; Statin myotox sup: inactive; EWS-Fli inh: inactive; miR-122 sensor: inactive

What do the screens show for `Cc1cc(C)nc(Nc2n[nH]c(COc3ccc4ccccc4c3)n2)n1`?
Env fusion inh: inactive; INS-1E GSIS act: 62; Statin myotox sup: inactive; miR-122 sensor: inactive

What do the screens show for `CCN(C[C@H]1N[C@@](CC)(C(=O)OC)[C@H]2C(=O)N(C)C(=O)[C@@H]12)S(=O)(=O)c1ccc(OC)cc1`?
Env fusion inh: inactive; PAX8 reporter: inactive; INS-1E GSIS act: 52; Statin myotox sup: inactive; EWS-Fli inh: inactive; miR-122 sensor: inactive

What do the screens show for `COc1ccc(CNC(=O)C[C@@H]2C[C@H]3c4cc(NC(=O)C5CCC5)ccc4O[C@H]3[C@H](CO)O2)cc1`?
Env fusion inh: inactive; PAX8 reporter: inactive; INS-1E GSIS act: inactive; Statin myotox sup: inactive; EWS-Fli inh: inactive; miR-122 sensor: inactive

What do the screens show for `Fc1ccccc1COc1ccc(-c2nnn(Cc3ccccc3F)n2)cc1`?
Env fusion inh: inactive; PAX8 reporter: inactive; Statin myotox sup: 120.5; EWS-Fli inh: inactive; miR-122 sensor: inactive

How did C/C(=C/c1ccccc1)C(=O)N1CCC(C)CC1 do in these assays?
Env fusion inh: inactive; PAX8 reporter: inactive; INS-1E GSIS act: inactive; Statin myotox sup: inactive; EWS-Fli inh: inactive; miR-122 sensor: inactive

How did C[C@@H]1CN([C@H](C)CO)C(=O)c2cccc(NS(=O)(=O)c3ccc(F)cc3)c2O[C@@H]1CN(C)Cc1ccc(C(=O)O)cc1 do in these assays?
INS-1E GSIS act: inactive; Statin myotox sup: inactive; EWS-Fli inh: inactive; miR-122 sensor: inactive

How did CCC(=O)Oc1ccc2c(C)cc(=O)oc2c1C(=O)c1ccccc1 do in these assays?
PAX8 reporter: 88; INS-1E GSIS act: inactive; Statin myotox sup: inactive; EWS-Fli inh: inactive; miR-122 sensor: inactive

How did COc1ccccc1CNC(=O)COC(=O)CSc1ccc(C)c(C)c1 do in these assays?
Env fusion inh: 68; PAX8 reporter: inactive; INS-1E GSIS act: inactive; Statin myotox sup: inactive; EWS-Fli inh: inactive; miR-122 sensor: inactive

How did C[C@H](CO)N1C[C@H](C)[C@H](CN(C)Cc2ccccc2)Oc2ccc(NS(=O)(=O)c3cccs3)cc2C1=O do in these assays?
Env fusion inh: inactive; PAX8 reporter: inactive; INS-1E GSIS act: inactive; Statin myotox sup: inactive; EWS-Fli inh: inactive; miR-122 sensor: inactive

Results for CC(=O)O[C@H]1C(=O)[C@@]2(C)[C@H]([C@H](OC(=O)c3ccccc3)[C@]3(O)C[C@H](OC(=O)[C@H](O)C(NC(=O)c4ccccc4)c4ccccc4)C(C)=C1C3(C)C)[C@]1(OC(C)=O)CO[C@@H]1C[C@@H]2O (stereo partly drawn) ?
PAX8 reporter: inactive; Statin myotox sup: inactive; EWS-Fli inh: 66; miR-122 sensor: inactive

Results for COc1ccc(S(=O)(=O)N(C)C[C@@H]2OCCCC[C@H](C)Oc3ccc(NC(=O)CCCN(C)C)cc3C(=O)N([C@H](C)CO)C[C@@H]2C)cc1 ?
Env fusion inh: inactive; PAX8 reporter: inactive; INS-1E GSIS act: inactive; EWS-Fli inh: inactive; miR-122 sensor: inactive

Source: PubChem BioAssay (Broad Institute)
